For 14 compounds, growth results are on record in PubChem BioAssay (NCI).

The panel holds about 83,000 compounds, 20% with a hit somewhere; the sample as a whole holds those more often.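 Interpretation: 100, growth as untreated; towards 0, rising growth inhibition; 0, no net growth; 0 to -100, cell death. Compounds scoring below 10 were considered active.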 Unmarked numbers belong to inactive results. Calls of active or inactive are those of the source.

What all share (experiment): NCI-60 one-dose screen, 48 h (100 = growth as untreated, 0 = no growth, -100 = all killed)
What all share (conditions): 10 µM unless noted

The test system of test [1] is HCT-15 colon.
In test [2] the test system is HT29 colon.
Test [3] relates to SNB-75 CNS.
Test [4] relates to SNB-19 CNS.
Test [5] deals with U251 CNS.
Test [6] concerns PC-3 prostate.
Test [7] relates to SK-MEL-5 melanoma.
Test [8] relates to UACC-62 melanoma.
For test [9], the system named is LOX IMVI melanoma.
Test [10] has as its system SK-MEL-28 melanoma.

On to `COc1ncnc2c1ncn2C/C(Br)=C(\Br)CCl`, for which the growth is 31.6% in [1]; -56.8% (active) in test [2]; 46.6% in test [3]; 89.9% in test [4]; -71.8% (active) in test [5]; 46.4% in test [6]. Moreover, the growth in [7] was 53.7%; in test [8] it was 57.3%; in test [9], -87.2% (active); in [10] it was 77.4%.
For the compound `CCN(CC)CCCNc1ccc(C)c2sc3ccccc3c(=O)c12`, the growth in test [1] was -13.3% (active); in test [2] it was -24.2% (active); in test [3] it was 47.1%; in test [4], 46.7%; in [5] it was 15.4%; in test [6], 22.7%. The growth was -99.4% (active) in test [7], -49.2% (active) in [8], -93.4% (active) in test [9] and -80% (active) in [10].
Regarding `O=C(N/N=C(\CS(=O)(=O)c1ccccc1)c1cc2cc(Br)ccc2oc1=O)c1ccccc1`, the growth is 99.8% in test [1]; 103% in test [2]; 89.8% in test [3]; 103% in test [4]; 97.7% in test [5]; 95.5% in test [6]. In addition, the growth in test [7] was 103%; in [8], 95.2%; in test [9] it was 99.1%; in test [10], 99.3%.
Regarding `O=[N+]([O-])c1ccc(C=C2C(Cl)=C(Cl)C(Cl)=C2Cl)cc1`, the growth in test [1] is 31.4%; in [2] it was 30.9%; in test [3] it was 81.5%; in test [4], 80.6%; in test [5], 20.1%; in test [6] it was 58.5%. In addition, the figures for the growth in test [7], in test [8] and in [10] were 121%, 71.7% and 107%, respectively.
Take `Cc1ccc2nc(NC(=O)CSC(=S)N3CCN(Cc4ccccc4)CC3)sc2c1`: the growth in test [1] is -37% (active); in test [2], -62.7% (active); in test [3], -93.2% (active); in test [4], -22.2% (active); in [5] it was -46.3% (active); in test [6], -40.2% (active). For the same compound, the growth was -96.4% (active) in test [7], -41.3% (active) in test [9] and -60% (active) in test [10].
With `COc1ccc(Nc2nc(NCCNc3ccnc4cc(Cl)ccc34)nc(N3CCOCC3)n2)cc1`, the growth in test [1] is 15.1%; in test [2], 4.28% (active); in test [3], 38.4%; in test [4] it was 78%; in test [5], 48.2%; in test [6], 43.8%. Further, the growth in test [7] was 48.7%; in test [8], 74.2%; in test [9] it was 40.2%; in [10], -80.7% (active).
Regarding `CN1CCc2cccc3c2C1Cc1ccc(O)c(O)c1-3` (centres undefined), the growth in [1] was 70.7%; in test [2], 76.2%; in test [3] it was 83.6%; in test [4] it was 111%; in test [5], 99.9%; in test [6], 65.6%. The growth in test [7] was 97.5%; in test [8] it was 105%; in [9], 67.8%; in test [10], 115%.
Turning to `COC(=O)CCC(=O)c1ccccc1`, the growth was 102% in [1]; 105% in test [2]; 117% in test [3]; 102% in test [4]; 100% in test [5]; 117% in test [6]. Also, the growth is 130% in [7], 104% in [8] and 108% in test [10].
As to `CCOc1ccc(-c2cnnn2-c2nonc2-n2cccc2)cc1`, the growth was 22.6% in [1]; 1.88% (active) in test [2]; 5.23% (active) in test [3]; 37% in test [4]; 17.6% in test [5]; 30.4% in [6]. For the same compound, the growth in test [7] was 24.7%; in test [8], 35.6%; in test [9], 33.1%; in test [10], 37.5%.
Turning to `COCCOC1=C(Cl)C(=O)c2ccccc2C1=O`, the growth in [1] was 13%; in test [2], 99%; in test [3] it was 8.63% (active); in test [4], 88.4%; in test [5], 8.18% (active); in [6], 18.7%. For the same compound, the growth in test [7] is -7.27% (active); in test [9], 22.1%; in [10], 13.7%.
On to `Cc1nc(-c2ccccc2)cc2c(O)c(C(=O)N/N=C/Cc3ccccc3)[nH]c(=O)c12`, for which the growth was 106% in test [1]; 93.8% in test [2]; 90.7% in test [3]; 110% in test [4]; 98.8% in test [5]; 90% in test [6]. In addition, the growth was 107% in [7], 109% in test [8], 95.7% in test [9] and 115% in test [10].
With `CC(=O)OC[C@]1(C)C=C2C(=O)[C@](C)(O)C3(CC3)C(C)=C2[C@H]1OC(C)=O`, the growth is 72.9% in test [1]; 69.9% in test [2]; 56.5% in [3]; 83% in test [4]; 79.5% in [5]; 88.1% in [6]. For the same compound, the growth in test [7] is 87.8%; in [8] it was 103%; in [9], 78.3%; in test [10] it was 109%.
For `CN([N-]C(=O)CC(=O)[N-]N(C)C(=S)c1ccccc1)C(=S)c1ccccc1.[Cu+2]`, the growth in test [1] is 2.52% (active); in test [2] it was -77.8% (active); in test [3], -96.8% (active); in test [4], -96.1% (active); in test [5] it was -99% (active); in test [6], -53% (active). The growth in test [7] was -94.6% (active); in [8], -92.4% (active); in test [9] it was -93.1% (active); in [10], -94.7% (active).
As to `COc1cc(C(F)(F)F)ccc1-c1cc(-c2ccc(F)cc2)n[nH]1`, the growth in test [1] was 73.3%; in test [2], 92.5%; in [3] it was 74.4%; in [4], 77.9%; in test [5] it was 80%; in test [6], 76%. The growth was 83.9% in test [8] and 96.9% in [9].
